HTT-AS act: activates huntingtin-antisense promoter activity. HEK293 HTT-AS promoter firefly luciferase reporter, 24 h; response scale: percent change from vehicle, -100% = no light. Potency, µM (titrated, usually from 57.5 µM), inactives show top-dose activity change, positive = activation, usual class: activators. 48,000 compounds, 0.24% hits. AID 1508624; note: potency is the fitted concentration of half-maximal effect; nearly all actives have a fitted effect of over 55% in size
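Luminescence was read after Dual-Glo reagent and a 10 min room-temperature incubation. Values were normalized to vehicle (0% activity) and zero RLU (-100% activity). Reporter HEK293 cells had been exposed to compounds (up to 57.5 uM final) for 24 h.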
HTT prom inh: HTT promoter inhibition; HEK293 HTT promoter firefly luciferase reporter, 24 h; Potency, µM (titrated, usually from 57.5 µM), for inactives: at the highest dose activity change, negative = inhibition, hits mostly inhibitors; 48,000 compounds, 0.93% hits; note: potency is the fitted concentration of half-maximal effect; nearly all actives have a fitted effect of over 50% in size
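Quantitative HTS used concentration series of up to 57.5 uM final on HEK293 luciferase reporter cells, 24 h at 37 degrees C. Readout was Dual-Glo firefly luminescence.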
NTMT1 inh: inhibitors of human N-terminal methyltransferase NTMT1. Q9BV86. NTMT1 MTase-Glo SAH luminescence, purified enzyme. Potency, µM (series often up to 114 µM), for inactives: at the highest dose activity change, negative = inhibition, hits mostly inhibitors. 59,000 compounds, 2.5% hits;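 note: potency is the fitted concentration of half-maximal effect; plate controls were DMSO vehicle for no effect and no enzyme for full effect; nearly all actives have a fitted effect of over 65% in size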
Target sequence (Q9BV86 whole entry, looked up): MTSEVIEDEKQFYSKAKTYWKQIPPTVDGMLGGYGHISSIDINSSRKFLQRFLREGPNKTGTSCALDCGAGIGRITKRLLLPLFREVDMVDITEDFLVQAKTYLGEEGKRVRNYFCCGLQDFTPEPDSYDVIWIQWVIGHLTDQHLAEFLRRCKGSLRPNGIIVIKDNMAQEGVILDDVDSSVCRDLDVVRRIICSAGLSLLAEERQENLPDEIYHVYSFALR
Sfp PPTase inh: inhibitors of Bacillus subtilis Sfp PPTase, optimization followup. Potency, µM (titrated, usually from 114 µM), without a hit: at the highest dose activity change, negative = inhibition, actives largely listed as inhibitors. shares compounds with NTMT1 inh. purified Sfp PPTase enzyme activity, qHTS. 230 compounds, 78% hits
Bsub HM489 growth: reduces growth of B. subtilis HM489 strain; shares compounds with NTMT1 inh; B. subtilis HM489 (acpS-) growth, BacTiter-Glo, 5 h; Potency, µM (series often up to 114 µM), inactives show top-dose activity change, negative = inhibition, hits mostly inhibitors; 220 compounds, 50% hits; AID 540353
Sfp gel opt: Sfp PPTase inhibition, gel-based detection | shares compounds with NTMT1 inh | purified Sfp PPTase, gel-based product detection | Potency, µM (highest dose often 250 µM), for inactives: at the top dose activity change, negative = inhibition, hits mostly inhibitors | 220 compounds, 54% hits
Sfp inh gel: Sfp phosphopantetheinyl transferase inhibition, gel detection; Potency, µM (doses to about 250 µM), without a hit: at the highest dose activity change, negative = inhibition, actives largely listed as inhibitors; shares compounds with NTMT1 inh; purified Sfp PPTase, gel-based product detection; 45 compounds, 90% hits; AID 602362
Sfp SAR2: inhibitors of Bacillus subtilis Sfp PPTase, SAR round 2; 230 compounds, 87% hits; shares compounds with NTMT1 inh; purified Sfp enzyme, PPTase activity, qHTS; AID 602370; Potency, µM (titrated, usually from 57.1 µM), for the others: top-dose activity change, negative = inhibition, most hits filed as inhibitors
hGST ctr: inhibits hGST A1-1 in Sfp inhibitor counter-screen | shares compounds with NTMT1 inh | hGST A1-1 enzyme activity counter-screen, qHTS | Potency, µM (highest dose often 114 µM), without a hit: at the highest dose activity change, negative = inhibition, hits mostly inhibitors | 55 tested, under 10 active | AID 602391
USP2 K63 confirm: confirmation of human USP2a inhibitors with K63 diubiquitin substrate; shares compounds with NTMT1 inh; USP2 cleavage of DiUb K63-3IQF, fluorescence kinetic; Potency, µM (titrated, usually from 57.5 µM), without a hit: at the top dose activity change, negative = inhibition, usual class: inhibitors; 30 compounds, 80% hits
Casp6 inh: caspase-6 inhibition, USP2a inhibitor counterscreen | 30 tested, under 10 active | shares compounds with NTMT1 inh | Caspase 6 enzyme, Caspase-Glo 6 luminescence | activity change, negative = inhibition, % at 46.1 µM
HSD17B4 inh: counter-screen for HPGD inhibitors: human HSD17B4 inhibition; shares compounds with NTMT1 inh; purified HSD17B4, estradiol/NAD+, NADH fluorescence; Potency, µM (titrated, usually from 57.1 µM), inactives show top-dose activity change, negative = inhibition, most hits filed as inhibitors; 230 compounds, 10% hits
ALDH1A1 counter: inhibits human ALDH1A1, off-target for HPGD inhibitors; shares compounds with NTMT1 inh; recombinant ALDH1A1, NADH fluorescence, propionaldehyde/NAD+; Potency, µM (top dose mostly 57.1 µM), for inactives: top-dose activity change, negative = inhibition, actives largely listed as inhibitors; 230 compounds, 93% hits; AID 743195
Target sequence (P00352 whole entry, looked up): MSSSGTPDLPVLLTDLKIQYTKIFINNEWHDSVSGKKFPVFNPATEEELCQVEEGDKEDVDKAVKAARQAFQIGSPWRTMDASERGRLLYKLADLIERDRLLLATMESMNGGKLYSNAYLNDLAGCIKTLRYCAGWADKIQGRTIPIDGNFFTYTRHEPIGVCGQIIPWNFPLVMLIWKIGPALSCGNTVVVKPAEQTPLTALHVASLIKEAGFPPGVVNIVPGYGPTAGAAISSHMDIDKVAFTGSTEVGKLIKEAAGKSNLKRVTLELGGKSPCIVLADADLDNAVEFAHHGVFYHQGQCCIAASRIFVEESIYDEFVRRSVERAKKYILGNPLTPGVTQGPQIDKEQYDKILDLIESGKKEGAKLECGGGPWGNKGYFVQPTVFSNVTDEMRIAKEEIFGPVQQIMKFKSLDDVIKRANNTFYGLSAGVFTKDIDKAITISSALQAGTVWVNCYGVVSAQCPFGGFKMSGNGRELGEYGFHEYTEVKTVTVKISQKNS
NNMT counter: human NNMT inhibition, NTMT1 counter-screen; shares compounds with NTMT1 inh; NNMT MTase-Glo luminescence, SAH detection; Potency, µM (top dose mostly 57.1 µM), without a hit: at the top dose activity, negative = inhibition, usual class: inhibitors; 120 compounds, 10% hits
* = called active by the depositor; ? = inconclusive; / = not tested or not shown; ! = not active in a repeat; [ ] = another dose, or the depositor's remark. Most compounds without a hit are left out; they make up all but 2.4% or so of the library. Calls come from the whole dose curve; as a rule, active = well fitted curve in the direction sought with a large enough effect; inconclusive = small, poorly fitted or top-dose-only effect, or another doubt; inactive = no such curve, though single readings can be large; an effect the other way counts as inactive or inconclusive.

SMILES | HTT-AS act | HTT prom inh | NTMT1 inh | others
NC(=O)C1=CC2C3C=CC2C(OC3=O)O1 (stereo not given) | / | / | 2%
COc1cc(O)c([C@H](CC(=O)N2CC(C)CC(C)C2)c2ccc3c(c2)OCO3)c(OC)c1 (stereo not given in full) | / | / | 6%
c1ccc(-c2oc3ncnc(NC[C@@H]4CCCO4)c3c2-c2ccccc2)cc1 | -40% | ? | 10µM* | NNMT counter=?
CCCCCC1CCC(C(=O)Nc2ccc(S(=O)(=O)Nc3nccs3)cc2)CC1 (stereo not given) | / | / | 1%
CCC(CC)Nc1nc(C)c(-c2ccc(OC(F)(F)F)cc2OC)nc1OC | / | / | 22%[57.5 µM]
CC1OC(OC2C(C)OC(OC3C(OC(=O)/C=C/c4ccc(O)cc4)C(CO)OC(OC4(COC(=O)/C=C/c5ccc(O)cc5)OC(CO)C(O)C4O)C3OC3OCC(O)(CO)C3O)C(O)C2O)C(O)C(O)C1O (stereo not given) | / | / | 17%[12.6 µM]
COc1cc2c(NC3CCN(C(C)C)CC3)nc(N3CCCN(c4ccccc4)CC3)nc2cc1OCCCN1CCCC1 | / | / | / | NNMT counter=-11%
COc1cccc(NC(=S)N2CCN(c3cccc(Cl)c3Cl)CC2)n1 | / | / | ? | Sfp PPTase inh=?;Bsub HM489 growth=?;Sfp gel opt=?;Sfp SAR2=5.8µM*;HSD17B4 inh=-15%;ALDH1A1 counter=1.2µM*
Cc1ccc(S(=O)(=O)Nc2cnccc2C(=O)Nc2ccncc2)cc1 | / | / | ? | USP2 K63 confirm=-12%;Casp6 inh=-21
Cc1ccc2cc3cc(C(=O)N4CCN(c5cccc(C(F)(F)F)c5)CC4)sc3nc2c1 | 1% | 3% | 13%
O=C(NCc1cccc(O)c1)Nc1nc(-c2ccncc2)cs1 | / | / | 2%[57.5 µM]
Cc1ccc(S(=O)(=O)Nc2cnccc2C(=O)NCc2ccccc2)cc1 | / | / | 2%[57.5 µM]
S=C(Nc1cc(Cl)ccn1)N1CCN(c2ccc(Cl)cc2Cl)CC1 | / | / | ? | Sfp PPTase inh=?;Bsub HM489 growth=5.9µM*;Sfp gel opt=-20%;Sfp SAR2=36µM*;HSD17B4 inh=-4%;ALDH1A1 counter=24µM*
Cc1ccnc(NC(=S)N2CCN(c3cccc(C(F)(F)F)c3)C[C@@H]2C)c1 | / | / | / | Sfp PPTase inh=5.9µM*;Bsub HM489 growth=47µM*;Sfp gel opt=?;Sfp SAR2=11µM*;HSD17B4 inh=6%;ALDH1A1 counter=24µM*
CCOc1ccc(CNC(=O)C2CCCN(c3nn4cc(-c5ccc(F)cc5)nc4s3)C2)cc1 (stereo not given) | -62% | ? | ?
Cc1ccc(F)cc1S(=O)(=O)N[C@@H]1CCN(Cc2ccc(OC(C)C)cc2)C1 | / | / | ? | NNMT counter=-15%
O=C(Nc1ccccc1)c1ccc(Nc2nnc(-c3ccc(O)cc3)c3ccccc23)cc1 | / | / | 7%[57.5 µM] | NNMT counter=?
CC(=O)c1ccc(NC(=O)c2cnn3c(C)cc(C)nc23)cc1 | / | / | 8%
Cc1ccccc1NC(=O)c1ccc2[nH]c(C)c(C)c2c1 | ? | 73% | -10%
CCOC(=O)c1cc(-c2ccccc2)n(CC(=O)NC(C)c2ccccc2)c1C (stereo not given) | -23% | -7% | 10%
Cc1ccc(S(=O)(=O)Nc2cc(Cl)ccc2C(=O)Nc2nc(-c3ccccc3)cs2)cc1 | -16% | ? | 27µM*! | USP2 K63 confirm=1.7µM*;Casp6 inh=-12
Cc1ccc(S(=O)(=O)Nc2ccccc2C(=O)Nc2nc(-c3ccc(Cl)cc3)cs2)cc1 | / | / | -5% | USP2 K63 confirm=4%;Casp6 inh=-7
COc1ccccc1NC(=O)c1c(NCc2ccc(OC)c(OC)c2OC)sc2c1CCC2 | -27% | -25% | ?
CCN(CC)C(C)CN1c2ccccc2Sc2ccccc21 (stereo not given) | -1% | 14% | -21%[57.5 µM]
CCCOCc1cc(CN2CCN(c3ccccc3OC)CC2)c(O)c2ncccc12 | -34% | ? | -3%
SMILES | HTT-AS act | HTT prom inh | NTMT1 inh | others
CSc1ccc(CCNC(=O)C(C)n2nc(C)c3c(C)n(-c4ccccc4)nc3c2=O)cc1 (stereo not given) | -8% | ? | -8%
Cc1ccnc(NC(=S)N2CCCc3ccc(C(F)(F)F)cc32)c1 | / | / | -6% | Sfp PPTase inh=3%;Bsub HM489 growth=?;Sfp gel opt=0%;Sfp inh gel=-2%;Sfp SAR2=?;hGST ctr=?;HSD17B4 inh=?;ALDH1A1 counter=27µM*
COc1cccc(C2c3c(ncn(-c4ccccc4Br)c3=N)Oc3ccc4ccccc4c32)c1 (stereo not given) | / | / | 1%
COc1ccccc1C1N=C(Nc2nc3ccccc3o2)NC2=C1C(=O)CCC2 (stereo not given) | / | / | 5%[57.5 µM]
S=C(Nc1cc(Cl)ccn1)N1CCN(c2cc(Cl)cc(Cl)c2)CC1 | / | / | / | Sfp PPTase inh=37µM*;Bsub HM489 growth=11µM*;Sfp gel opt=-59%;Sfp SAR2=18µM*;HSD17B4 inh=12%;ALDH1A1 counter=27µM*
CCn1c2ccccc2c2cc(CN3CCN(Cc4ccc(Cl)cc4)CC3)ccc21 | -30% | -26% | ?
Cc1ccc(S(=O)(=O)Nc2ccccc2C(=O)Nc2nccs2)cc1 | / | / | 25% | USP2 K63 confirm=?;Casp6 inh=17

Compound activity deposited in PubChem BioAssay by National Center for Advancing Translational Sciences (NCATS).
